Experimental findings from ChEMBL document CHEMBL1157539, “Thousands of chemical starting points for antimalarial lead identification” (Nature, 2010) are described below.

As a reminder, the Inhibition is the change of the read-out against control, counted positive when it falls. Low readings indicate little suppression, high ones strong suppression.

Common to all, as to assay type: functional
Experiment [1] relates to Plasmodium falciparum. Briefly: GSK_TCMDC: Inhibition of Plasmodium falciparum 3D7 in whole red blood cells, using parasite LDH activity as an index of growth. Test compounds present at 2uM.
Experiment [2] relates to Plasmodium falciparum. Description: GSK_TCMDC: Inhibition of Plasmodium falciparum Dd2 in whole red blood cells, using parasite LDH activity as an index of growth. Test compounds present at 2uM.
For a further experiment, the system named is HepG2. Description: GSK_TCMDC: Percent inhibition of human HepG2 cell line. Test compounds present at 10uM.

Take `Cc1cccc2nc(-c3cccc(-c4ccc(C(=O)NCc5nccn5C)cc4)c3)[nH]c12`: the Inhibition is reported as 100% in the experiment on Plasmodium falciparum [1], 9% in the experiment with Plasmodium falciparum [2] and 18% in the experiment with HepG2.

`COc1cccc(-c2cc3nc4c(c(NCCCn5ccnc5)n3n2)CCCC4)c1`: the Inhibition is recorded as 100% in the experiment on Plasmodium falciparum [1], 66% with Plasmodium falciparum [2] and 10% in the experiment with HepG2.

Take `COc1ccc(NS(=O)(=O)c2cccc(C(=O)Nc3ccc(C(F)(F)F)cc3)c2)cc1N1CCN(CC(C)C)CC1.O=C(O)C(F)(F)F`: the values for the Inhibition with Plasmodium falciparum [1], with Plasmodium falciparum [2] and with HepG2 were 94%, 4% and 5%, respectively.

With `CC(C)(C)OC(=O)N1CCN(c2ccccc2NC(=O)c2cccc(C(F)(F)F)c2Oc2ccc(F)cc2)CC1`, the Inhibition in the experiment with Plasmodium falciparum [1] was 100%; in the experiment with Plasmodium falciparum [2] it was 9%; with HepG2, 3%.

Regarding `Cc1cc(=O)c(-c2ccc(OCc3ccc(OC(F)(F)F)cc3)cc2)c(C)[nH]1`, the Inhibition is listed as 97% with Plasmodium falciparum [1], 92% in the experiment with Plasmodium falciparum [2] and 3% in the experiment on HepG2.

Turning to `Cc1[nH]c(C)c(-c2ccc(-c3cccc(OC(F)(F)F)c3)nc2)c(=O)c1Cl`, the Inhibition in the experiment on Plasmodium falciparum [1] is listed as 98%; in the experiment with Plasmodium falciparum [2], 97%; in the experiment with HepG2, 30%.

For `Cc1cc(N2CCOCC2)nc2ccc(NC(=O)c3cccc([N+](=O)[O-])c3)cc12`, the results for the Inhibition in the experiment on Plasmodium falciparum [1], with Plasmodium falciparum [2] and in the experiment with HepG2 were 97%, 37% and 0%, respectively.

For the compound `Cc1ccc(O)cc1Nc1ccnc2cc(-c3ccccn3)ccc12.Cl` [GW440139A], the results for the Inhibition in the experiment on Plasmodium falciparum [1], in the experiment on Plasmodium falciparum [2] and in the experiment with HepG2 were 97%, 98% and 6%, respectively.

For the compound `Cc1[nH]c2ccc(C#N)cc2c(=O)c1Br`, the Inhibition with Plasmodium falciparum [1] came to 91%; in the experiment on Plasmodium falciparum [2] it was 61%; with HepG2, 2%.

For the compound `CN(C)CCCNCc1ccc(-c2ccc(C(F)(F)F)cc2)cc1`, the Inhibition amounted to 96% in the experiment on Plasmodium falciparum [1], 35% in the experiment on Plasmodium falciparum [2] and 30% in the experiment with HepG2.

In the case of `Cl.Nc1cccc(C=CC(=O)N=c2cc[nH]c3ccccc23)c1`, the Inhibition is 98% with Plasmodium falciparum [1], 60% in the experiment with Plasmodium falciparum [2] and 7% with HepG2.

Take `CN1CCN(c2nc(NCCNc3ccc([N+](=O)[O-])cc3)c3ccccc3n2)CC1`: the Inhibition came to 90% in the experiment on Plasmodium falciparum [1], 25% with Plasmodium falciparum [2] and 37% with HepG2.

For the compound `COc1cc(Cc2cnc(N)nc2N)ccc1Oc1ccc(N)cc1`, the Inhibition in the experiment on Plasmodium falciparum [1] was found to be 93%; in the experiment on Plasmodium falciparum [2], 0%; in the experiment with HepG2, 0%.

`Cc1ccccc1C1CCN(C2CCC(NC(=O)/C=C/c3ccccc3C(F)(F)F)CC2)CC1` (stereo not drawn): the figures for the Inhibition in the experiment with Plasmodium falciparum [1], in the experiment with Plasmodium falciparum [2] and in the experiment with HepG2 were 83%, 6% and 63%, respectively.

Take `O=C1C(c2ccccc2)=C(Nc2ccc([N+](=O)[O-])cc2)c2ccccc21`: the Inhibition in the experiment with Plasmodium falciparum [1] worked out at 95%; in the experiment on Plasmodium falciparum [2] it was 73%; in the experiment on HepG2, 0%.

Turning to `Clc1ccc(Cl)c2[nH]c(CNCCCNc3nc4ccccc4[nH]3)cc12`, the Inhibition with Plasmodium falciparum [1] is given as 100%; in the experiment on Plasmodium falciparum [2] it was 39%; in the experiment on HepG2 it was 88%.

For the compound `COc1ccc(-c2cc(C(=O)N[C@@H](CC3CCCCC3)C(=O)NCCN3CCCCC3)ccc2O)cc1`, the Inhibition is given as 98% in the experiment on Plasmodium falciparum [1], 72% in the experiment with Plasmodium falciparum [2] and 3% in the experiment with HepG2.

Take `COc1cccc(-c2ccc(C(=O)NCC3CCCN(Cc4cccc(C(F)(F)F)c4)C3)s2)c1.O=C(O)C(F)(F)F` (stereo not drawn): the Inhibition was 85% in the experiment on Plasmodium falciparum [1], 18% in the experiment on Plasmodium falciparum [2] and 10% in the experiment with HepG2.

Consider `CC(C)CNCc1cccc(-c2cccc(CN(CCCN3CCN(C)CC3)C(=O)CCC3CCCC3)c2)c1.O=C(O)C(F)(F)F`, for which the Inhibition with Plasmodium falciparum [1] was 100%; in the experiment with Plasmodium falciparum [2], 96%; in the experiment on HepG2, 45%.

On to `CN1CCC(c2csc3ccc(NC(=O)Nc4ccc(-c5ccncc5)c5ccccc45)cc23)CC1`, for which the Inhibition in the experiment with Plasmodium falciparum [1] was 98%; with Plasmodium falciparum [2], 71%; with HepG2, 8%.

For `COc1ccc2ncn(-c3ccc(C(N)=O)c(OCc4ccccc4C(F)(F)F)c3)c2c1`, the values for the Inhibition in the experiment with Plasmodium falciparum [1], in the experiment on Plasmodium falciparum [2] and in the experiment with HepG2 were 98%, 100% and 18%, respectively.

For the compound `Cc1[nH]c(C)c(-c2ccc(OCCCCSc3ccncc3)cc2)c(=O)c1Br`, the Inhibition in the experiment on Plasmodium falciparum [1] was 97%; in the experiment on Plasmodium falciparum [2], 97%; in the experiment with HepG2, 0%.

Turning to `O=C(Nc1cccc(-c2cccc(-c3nc4cc(C(F)(F)F)ccc4[nH]3)c2)c1)c1ccncc1`, the Inhibition with Plasmodium falciparum [1] turned out to be 100%; in the experiment on Plasmodium falciparum [2], 61%; in the experiment on HepG2, 52%.

As to `CN1CCN(C(C(=O)NCc2cc(Cl)cc(Cl)c2)c2ccc(Nc3cccc(C(F)(F)F)c3)cc2)CC1` (stereo not drawn), the Inhibition with Plasmodium falciparum [1] came out at 85%; with Plasmodium falciparum [2], 98%; in the experiment with HepG2 it was 49%.

With `NC1CCCN(Cc2ccc(-c3cccc(-c4nc5ccccc5[nH]4)c3)cc2)C1.O=C(O)C(F)(F)F` (stereo not drawn), the Inhibition was 95% in the experiment on Plasmodium falciparum [1], 26% in the experiment on Plasmodium falciparum [2] and 26% in the experiment with HepG2.

As for `CCNc1cc(C)nc(Nc2ccc(NC(=O)c3ccccc3)cc2)n1`, the Inhibition came to 100% with Plasmodium falciparum [1], 63% with Plasmodium falciparum [2] and 41% in the experiment on HepG2.

In the case of `Cc1ccc(NS(=O)(=O)c2ccc(-c3ccccc3)cc2)c(Cn2cnc(N3CCCNCC3)cc2=O)c1.O=C(O)C(F)(F)F`, the figures for the Inhibition in the experiment on Plasmodium falciparum [1], in the experiment with Plasmodium falciparum [2] and with HepG2 were 87%, 33% and 10%, respectively.

Take `O=C(c1cccc(-c2cccc(-c3nc4cc(F)ccc4[nH]3)c2)c1)N1CCCCC1CN1CCC(O)C1` (stereo not drawn): the results for the Inhibition with Plasmodium falciparum [1], with Plasmodium falciparum [2] and in the experiment on HepG2 were 90%, 100% and 36%, respectively.

Turning to `CCOC(=O)N1CCN(CCCNc2c3ccccc3nc3ccccc23)CC1.Cl`, the Inhibition with Plasmodium falciparum [1] stood at 90%; with Plasmodium falciparum [2] it was 20%; in the experiment with HepG2, 5%.

Take `Cn1cc(C2CCN(CCCCCNC(=O)/C=C/c3ccc(Cl)c(Cl)c3)CC2)c2cc(O)ccc21`: the values for the Inhibition in the experiment on Plasmodium falciparum [1], with Plasmodium falciparum [2] and in the experiment with HepG2 were 94%, 0% and 11%, respectively.

For the compound `CCOC(=O)C1CCN(CCOc2cc(NC(=O)/C=C/c3ccccc3Cl)ccc2Br)CC1.O=C(O)C(=O)O`, the Inhibition in the experiment on Plasmodium falciparum [1] was determined as 87%; in the experiment with Plasmodium falciparum [2], 29%; in the experiment with HepG2, 6%.
